Results on 40 molecules are retold here after ChEMBL document CHEMBL1157539, “Thousands of chemical starting points for antimalarial lead identification” (Nature, 2010).

As usually defined, the Inhibition is the change of the read-out against control, counted positive when it falls. A lower Inhibition goes with a weak effect.

The subject of one test is Plasmodium falciparum. In words: GSK_TCMDC: Inhibition of Plasmodium falciparum 3D7 in whole red blood cells, using parasite LDH activity as an index of growth. Test compounds present at 2uM. The format is functional.
As for `Cc1cc(=O)c2cc(Oc3cccc(OC(F)(F)F)c3)ccc2[nH]1`, the Inhibition amounted to 90%.
Molecule `CCOC(=O)c1[nH]c2cc(Cl)cc(Cl)c2c1/C=C/C(=O)Nc1ccc(-c2cnc(NC(C)=O)[nH]2)cc1` had an Inhibition of 100%.
Still for that read-out and setting: under `CN1CCN(c2ccnc3ccc(NC(=O)Nc4cccc5c(-c6ccncc6)cccc45)cc23)CC1` stands 100%; under `CC(C)c1ccc(NC(S)=NN=Cc2ccccn2)cc1`, 100%.
Regarding `O=C(c1ccc(-c2ccccn2)s1)N1CCc2cc3nccc(N4CCN5CCC[C@H]5C4)c3cc21`, the Inhibition worked out at 96%.
As to `O=C(N[C@@H](CC1CCCCC1)C(=O)NC1CCCc2ccccc21)c1ccc(O)c(-c2ccc(Cl)c(Cl)c2)c1` (stereo not given in full), the Inhibition turned out to be 98%.
In the case of `OCc1c(Cl)cc(Cl)cc1CNCCCNc1nc2ccccc2[nH]1`, the Inhibition is recorded as 100%.
`Cc1cccc2nc(-c3ccc(-c4cccc(CNCc5ccc(CN)cc5)c4)s3)[nH]c12.O=C(O)C(F)(F)F` displayed an Inhibition of 99%.
As to `Fc1cccc(COc2ccc(Nc3ncnc4sc(C#Cc5ncc[nH]5)cc34)cc2Cl)c1`, the Inhibition came to 100%.
Same read-out and setting: under `Cc1ccc2c(N/N=C/c3ccccc3[N+](=O)[O-])cc(C)nc2c1` stands 100%.
`CC(=O)O.C[C@H](NC(=O)[C@H](Cc1ccccc1)NC(=O)OC(C)(C)C)C(=O)N[C@@H](CC1CCCCC1)C(O)CN` (stereo not given in full) registered an Inhibition of 96%.
For `COC(=O)c1cccc(CNCc2cccc(-c3cccc(-c4nc5cc(C(F)(F)F)ccc5[nH]4)c3)c2)c1.O=C(O)C(F)(F)F`, the Inhibition is listed as 100%.
In turn, `Cc1ccc2c(=NN=Cc3ccc(N(C)C)cc3)cc(C)[nH]c2c1` came in with an Inhibition of 99%.
Consider `COC1(C)Oc2ccc3cccc([N+](=O)[O-])c3c2C1=O` (stereo not given), for which the Inhibition is listed as 98%.
Same read-out and setting: the result for `COc1ccc(C=CC(=O)Nc2ccc(N3CCCC3)cc2)cc1.Cl` reads 81%.
The same measure, in the same setting: the result for `CCCNCc1ccc(-c2ccc(CN(CCOC)C(=O)CCCOCc3ccccc3)cc2)nc1.O=C(O)C(F)(F)F` reads 93%; that for `Nc1ncc(-c2ccccc2)cc1-c1cccc2ncccc12.O=C(O)C(F)(F)F`, 97%.
`Cc1cc(OCC2CCN(c3ncc(C(=O)Nc4ccccc4)cc3Cl)CC2)ccc1F` showed an Inhibition of 91%.
The molecule `CC(=O)Nc1nc(C(=O)Nc2ccc(-c3cccc(-c4nc5cccc(C)c5[nH]4)c3)cc2)cs1` came in with an Inhibition of 100%.
As for `Cn1cc(C2CCN(CCCCNC(=O)c3sc(-c4ccc(C(F)(F)F)cc4)nc3CO)CC2)c2ccccc21`, the Inhibition stood at 95%.
In turn, `COc1ccc2nccc([C@@H](O)CN3CCC(c4cc(-c5ccc(Cl)cc5)[nH]n4)CC3)c2n1` came in with an Inhibition of 97%.
The molecule `O=c1[nH]c2c(cc1CNC1CCCCC1)c(-c1ccc(F)cc1)nn2-c1ccccc1` showed an Inhibition of 99%.
The molecule `Oc1c(C(Nc2nc3ccccc3s2)c2ccccc2)ccc2cccnc12` (stereo not given) returned an Inhibition of 95%.
`CCS(=O)(=O)Nc1ccc2[nH]cc(C3CCN(CCC4CCN(C(=O)/C=C/c5ccc(Cl)c(Cl)c5)CC4)CC3)c2c1`: the Inhibition was 99%.
With `Cc1ccc(F)c(NC(=O)c2c(-c3c(F)cccc3Cl)noc2C)c1`, the Inhibition was found to be 90%.
`O=C(Nc1ccc(OC2CCN(Cc3ccccc3)CC2)c(Cl)c1)c1ccco1.O=C(O)C(F)(F)F` had an Inhibition of 96%.
Still for that read-out and setting: the result for `Cc1cc(NC(=O)Nc2ccc(C#N)cc2)c2ccccc2n1` reads 100%; that for `NC(=O)COc1c(C2CCN(CCCCNC(=O)c3ccc(-c4ccc(Cl)cc4)c(O)c3)CC2)ccc2c1CCCC2`, 100%.
`O=C(NC1CCN(Cc2ccccc2)CC1)c1ccc(-c2nc3cc(Cl)c(F)cc3[nH]2)cc1` yielded an Inhibition of 100%.
As to `Cc1nc2ccc(-c3ccc(OC(F)(F)F)cc3)cc2c(O)c1C#N`, the Inhibition was found to be 98%.
Same read-out and setting: the result for `Br.Cc1ccc(OCCCON2C(=N)N=C(N)NC2(C)C)cc1C` reads 96%.
In turn, `CCN(CC)c1ccc(NC(=S)NC2CCN(CCCCCNC(=O)/C=C/c3ccc(Cl)c(Cl)c3)CC2)cc1` had an Inhibition of 100%.
The molecule `Cl.NOCCCOc1ccccc1` yielded an Inhibition of 100%.
With `CCc1ccc(NC(=O)c2cccc(CN3CCCN(Cc4cccc(O)c4)CC3)c2)cc1.O=C(O)C(F)(F)F`, the Inhibition turned out to be 99%.
`CCC(CC)N1C(=O)C(c2ccccc2)(c2ccccc2)N=C1N.O=CO` registered an Inhibition of 96%.
Take `CCN(CC)CCN(Cc1ccc(-c2ccc(C(F)(F)F)cc2)cc1)C(=O)Cn1c(CCc2cccc(F)c2F)cc(=O)cc1-c1ccccc1`: the Inhibition amounted to 94%.
With `Cc1noc(C)c1-c1ccc(C(=C2CCCCCCC2)c2ccc(O)cc2)cc1`, the Inhibition is 83%.
Same read-out and setting: the result for `CCCC(C)Nc1nc(C)cc(N[C@@H](Cc2ccccc2)C(=O)NCc2ccc(C)cc2)n1.O=C(O)C(F)(F)F` (stereo not given in full) reads 100%; that for `O=C(/C=C/c1ccc(Cl)c(Cl)c1)NCCCCN1CCCN(C(=O)Nc2ccc(F)c(Cl)c2)CC1`, 87%; that for `Cc1cc2c(cc1Cl)N(C(=O)Nc1cc(F)cc(-c3cncnc3)c1)CC2`, 96%.

Another test deals with Plasmodium falciparum. In words: GSK_TCMDC: Inhibition of Plasmodium falciparum Dd2 in whole red blood cells, using parasite LDH activity as an index of growth. Test compounds present at 2uM. The format is functional.
`Cc1cc(=O)c2cc(Oc3cccc(OC(F)(F)F)c3)ccc2[nH]1` showed an Inhibition of 80%.
Turning to `CCOC(=O)c1[nH]c2cc(Cl)cc(Cl)c2c1/C=C/C(=O)Nc1ccc(-c2cnc(NC(C)=O)[nH]2)cc1`, the Inhibition was found to be 65%.
In turn, `CN1CCN(c2ccnc3ccc(NC(=O)Nc4cccc5c(-c6ccncc6)cccc45)cc23)CC1` returned an Inhibition of 100%.
As to `CC(C)c1ccc(NC(S)=NN=Cc2ccccn2)cc1`, the Inhibition came out at 98%.
In turn, `O=C(c1ccc(-c2ccccn2)s1)N1CCc2cc3nccc(N4CCN5CCC[C@H]5C4)c3cc21` had an Inhibition of 49%.
Same read-out and setting: the result for `O=C(N[C@@H](CC1CCCCC1)C(=O)NC1CCCc2ccccc21)c1ccc(O)c(-c2ccc(Cl)c(Cl)c2)c1` (stereo not given in full) reads 99%; that for `OCc1c(Cl)cc(Cl)cc1CNCCCNc1nc2ccccc2[nH]1`, 2%.
`Cc1cccc2nc(-c3ccc(-c4cccc(CNCc5ccc(CN)cc5)c4)s3)[nH]c12.O=C(O)C(F)(F)F` registered an Inhibition of 48%.
As for `Fc1cccc(COc2ccc(Nc3ncnc4sc(C#Cc5ncc[nH]5)cc34)cc2Cl)c1`, the Inhibition worked out at 95%.
For the molecule `Cc1ccc2c(N/N=C/c3ccccc3[N+](=O)[O-])cc(C)nc2c1`, the Inhibition was 100%.
As to `CC(=O)O.C[C@H](NC(=O)[C@H](Cc1ccccc1)NC(=O)OC(C)(C)C)C(=O)N[C@@H](CC1CCCCC1)C(O)CN` (stereo not given in full), the Inhibition was found to be 64%.
Molecule `COC(=O)c1cccc(CNCc2cccc(-c3cccc(-c4nc5cc(C(F)(F)F)ccc5[nH]4)c3)c2)c1.O=C(O)C(F)(F)F` showed an Inhibition of 69%.
Still for that read-out and setting: under `Cc1ccc2c(=NN=Cc3ccc(N(C)C)cc3)cc(C)[nH]c2c1` stands 46%; under `COC1(C)Oc2ccc3cccc([N+](=O)[O-])c3c2C1=O` (stereo not given), 0%.
The same measure, in the same setting: the result for `COc1ccc(C=CC(=O)Nc2ccc(N3CCCC3)cc2)cc1.Cl` reads 9%; that for `CCCNCc1ccc(-c2ccc(CN(CCOC)C(=O)CCCOCc3ccccc3)cc2)nc1.O=C(O)C(F)(F)F`, 13%.
For the molecule `Nc1ncc(-c2ccccc2)cc1-c1cccc2ncccc12.O=C(O)C(F)(F)F`, the Inhibition was determined as 99%.
In turn, `Cc1cc(OCC2CCN(c3ncc(C(=O)Nc4ccccc4)cc3Cl)CC2)ccc1F` returned an Inhibition of 87%.
As for `CC(=O)Nc1nc(C(=O)Nc2ccc(-c3cccc(-c4nc5cccc(C)c5[nH]4)c3)cc2)cs1`, the Inhibition was 73%.
The molecule `Cn1cc(C2CCN(CCCCNC(=O)c3sc(-c4ccc(C(F)(F)F)cc4)nc3CO)CC2)c2ccccc21` displayed an Inhibition of 15%.
The molecule `COc1ccc2nccc([C@@H](O)CN3CCC(c4cc(-c5ccc(Cl)cc5)[nH]n4)CC3)c2n1` registered an Inhibition of 56%.
On to `O=c1[nH]c2c(cc1CNC1CCCCC1)c(-c1ccc(F)cc1)nn2-c1ccccc1`, for which the Inhibition stood at 88%.
For `Oc1c(C(Nc2nc3ccccc3s2)c2ccccc2)ccc2cccnc12` (stereo not given), the Inhibition is given as 83%.
Molecule `CCS(=O)(=O)Nc1ccc2[nH]cc(C3CCN(CCC4CCN(C(=O)/C=C/c5ccc(Cl)c(Cl)c5)CC4)CC3)c2c1` gave an Inhibition of 94%.
Molecule `Cc1ccc(F)c(NC(=O)c2c(-c3c(F)cccc3Cl)noc2C)c1` had an Inhibition of 18%.
The same measure, in the same setting: the result for `O=C(Nc1ccc(OC2CCN(Cc3ccccc3)CC2)c(Cl)c1)c1ccco1.O=C(O)C(F)(F)F` reads 96%; that for `Cc1cc(NC(=O)Nc2ccc(C#N)cc2)c2ccccc2n1`, 49%; that for `NC(=O)COc1c(C2CCN(CCCCNC(=O)c3ccc(-c4ccc(Cl)cc4)c(O)c3)CC2)ccc2c1CCCC2`, 72%.
`O=C(NC1CCN(Cc2ccccc2)CC1)c1ccc(-c2nc3cc(Cl)c(F)cc3[nH]2)cc1` displayed an Inhibition of 100%.
In the case of `Cc1nc2ccc(-c3ccc(OC(F)(F)F)cc3)cc2c(O)c1C#N`, the Inhibition is given as 97%.
The molecule `Br.Cc1ccc(OCCCON2C(=N)N=C(N)NC2(C)C)cc1C` gave an Inhibition of 94%.
As to `CCN(CC)c1ccc(NC(=S)NC2CCN(CCCCCNC(=O)/C=C/c3ccc(Cl)c(Cl)c3)CC2)cc1`, the Inhibition stood at 58%.
For the molecule `Cl.NOCCCOc1ccccc1`, the Inhibition is on record as 0%.
With `CCc1ccc(NC(=O)c2cccc(CN3CCCN(Cc4cccc(O)c4)CC3)c2)cc1.O=C(O)C(F)(F)F`, the Inhibition is given as 50%.
As to `CCC(CC)N1C(=O)C(c2ccccc2)(c2ccccc2)N=C1N.O=CO`, the Inhibition is 61%.
Regarding `CCN(CC)CCN(Cc1ccc(-c2ccc(C(F)(F)F)cc2)cc1)C(=O)Cn1c(CCc2cccc(F)c2F)cc(=O)cc1-c1ccccc1`, the Inhibition came to 64%.
With `Cc1noc(C)c1-c1ccc(C(=C2CCCCCCC2)c2ccc(O)cc2)cc1`, the Inhibition is listed as 48%.
Consider `CCCC(C)Nc1nc(C)cc(N[C@@H](Cc2ccccc2)C(=O)NCc2ccc(C)cc2)n1.O=C(O)C(F)(F)F` (stereo not given in full), for which the Inhibition is given as 93%.
The same measure, in the same setting: the result for `O=C(/C=C/c1ccc(Cl)c(Cl)c1)NCCCCN1CCCN(C(=O)Nc2ccc(F)c(Cl)c2)CC1` reads 2%; that for `Cc1cc2c(cc1Cl)N(C(=O)Nc1cc(F)cc(-c3cncnc3)c1)CC2`, 59%.
